The test can be described thus: NCI Yeast Anticancer Drug Screen. Data for the rad50EPP+ strain (AID 151).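 Note: 0% = growth of vehicle-treated control cultures.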 To be noted: S. cerevisiae rad50 mutant strain, stronger effect = higher value. Here is the method:
Growth inhibition of yeast strains with defined genetic alterations is measured as a screen for potential anti-cancer activity. Selected strains with alterations in DNA damage repair or cell cycle control were exposed to compounds and growth inhibition was measured relative to vehicle treated controls. The strain used in this assay is rad50EPP+

The panel holds about 79,000 compounds, 15% with a hit somewhere; the sample as a whole holds those more often. Unmarked numbers belong to inactive results. Active and inactive are the calls of the source. Cut-off read from the data, not from the text of the source: active = growth inhibition above about 70%; inactive = the rest.

Data on 8 compounds can be found in PubChem BioAssay (NCI).

With `COc1ccc2nc(N/N=C/c3sccc3C)cc(C)c2c1`, the growth inhibition reads like this: (at 1.2 µM) -18%; (at 3.7 µM) -19%; (at 11.0 µM) -21%; (at 33.0 µM) 15%; (at 100.0 µM) 76% (active).
On the same counts, the results for `CCCC(=O)OC(OC(=O)CCC)c1ccc([N+](=O)[O-])o1` are 2%, 15%, 46%, 83% (active) and 93% (active).
As for `COc1ccc2cc(CN3CCC(C4CCN(Cc5ccc6cc(OC)ccc6c5)CC4)CC3)ccc2c1`, the growth inhibition by setting is: (at 1.2 µM) -17%; (at 3.7 µM) -14%; (at 11.0 µM) -12%; (at 33.0 µM) -2%; (at 100.0 µM) 98% (active).
With `Cc1cccc(N2CCN(C(=O)/C(=C/c3ccccc3)NC(=O)c3ccccc3)CC2)c1`, the growth inhibition was 2% (at 1.2 µM); 0% (at 3.7 µM); 0% (at 11.0 µM); 2% (at 33.0 µM); -9% (at 100.0 µM).
`Oc1ccc(Br)cc1C=Nc1cccc(C(F)(F)F)c1`: the growth inhibition is 0% (at 1.2 µM); 4% (at 3.7 µM); 10% (at 11.0 µM); 30% (at 33.0 µM); 64% (at 100.0 µM).
For `O=C(O)/C=C\C(=O)NNc1ccc(Br)cc1`, the growth inhibition is 14% (at 1.2 µM); 78% (active) (at 3.7 µM); 98% (active) (at 11.0 µM); 99% (active) (at 33.0 µM); 99% (active) (at 100.0 µM).
For `CCN(CC)CCSc1c2ccccc2nc2cc(NCC(=O)Nc3ccccc3-c3ccccc3NC(=O)CNc3ccc4c(SCCN(CC)CC)c5ccccc5nc4c3)ccc12`, the growth inhibition (at 1.2 µM) was 9%; the growth inhibition (at 3.7 µM) is 10%; the growth inhibition (at 11.0 µM) is -8%; the growth inhibition (at 33.0 µM) is 38%; the growth inhibition (at 100.0 µM) was 89% (active).
On the same counts, the results for `O=C(/C(=C/c1ccccc1)CBr)c1ccccc1` are 17%, 50%, 82% (active), 96% (active) and 99% (active).
